The source made the active and inactive calls.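 The calls were made as follows, unless noted: active = visual image review flags a hit and inhibition of aggregation exceeds 20%; inconclusive = visual hit but inhibition at or below 20%; inactive = no hit on visual image review.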
Key:
[1] = inhibitors of TNFa-induced NFkB p65 translocation, primary screen, imaging, HUVEC, MLSMR starter and 10KST1 sets (AID 438;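 active = inhibition above 20% together with a positive visual image hit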;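 also: compound added about 3h40 before a 20 min TNFalpha stimulation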;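 as to inhibition: signal is the nuclear over cytoplasmic p65 intensity ratio per well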); details: HUVEC TNFa-induced p65 nuclear translocation; cell count: measured here: nuclei count (cytotoxicity indicator), at 2.08 µM; inhibition: at 2 µM, stronger effect = higher value, 0% TNFa-plus-vehicle, 100% no-TNFa wells
[2] = inhibitors of mutant huntingtin aggregation, primary screen, imaging, exon1htt(103Q)mCFP cells, high-content imaging (AID 483); details: exon1htt(103Q)mCFP cell line, aggregate imaging, at 2 µM; inhibition of aggregation: stronger effect = higher value; nuclei count: measured here: cell count, toxicity;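 also: compound exposure lasted 3 days before fixation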;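 as to nuclei count: percent of the per-plate median nuclei count of sample wells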
[3] = inhibitors of E-selectin induction by TNFa, primary screen, imaging, HUVEC, immunofluorescence, MLSMR starter and 10KST1 sets (AID 487;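 active = visually confirmed hit in the image check and inhibition above 20%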;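 as to inhibition: signal is fraction of cell area covered by stained E-selectin grains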;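 as to nuclei count: 100% = median nuclei count of all wells on the same plate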); details: HUVEC TNFalpha-induced E-selectin immunofluorescence imaging, at 2 µM; inhibition: stronger effect = higher value; nuclei count: measured here: cell number, toxicity
[4] = biological target: Voltage-gated potassium channel subunit beta-2 (Rattus norvegicus) (UniProt P62483); assay: KvBeta enzyme negative modulators, primary screen, biochemical, NADPH fluorescence (AID 622;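 active = fluorescence slope higher than the sample average by over 3 SD, cut at about -0.22 in these data, passing the limit was not always enough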;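 also: slope of raw intensity against log time taken from 70 to 1610 s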); details: recombinant KvBeta, 4-cyanobenzaldehyde reduction, at 10 µM, stronger effect = higher value
Voltage-gated potassium channel subunit beta-2 (Rattus norvegicus), sequence (P62483 whole entry, looked up): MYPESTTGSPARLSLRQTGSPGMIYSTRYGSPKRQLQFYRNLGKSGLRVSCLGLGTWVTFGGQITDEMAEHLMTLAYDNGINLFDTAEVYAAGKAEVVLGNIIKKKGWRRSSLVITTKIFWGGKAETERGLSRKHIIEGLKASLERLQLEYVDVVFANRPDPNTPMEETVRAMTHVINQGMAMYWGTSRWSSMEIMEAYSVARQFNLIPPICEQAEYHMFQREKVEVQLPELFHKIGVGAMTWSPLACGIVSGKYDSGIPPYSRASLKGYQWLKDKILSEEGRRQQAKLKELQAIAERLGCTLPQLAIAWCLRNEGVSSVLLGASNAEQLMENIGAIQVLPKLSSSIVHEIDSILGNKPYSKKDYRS

[5] = biological target: Voltage-gated potassium channel subunit beta-2 (Rattus norvegicus) (UniProt P62483); assay: KvBeta positive modulators, primary screen, biochemical, NADPH fluorescence (AID 623;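 active = NADPH fluorescence slope more negative than the mean of all samples by about 3 SD, 99.7% confidence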;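 also: fluorescence intensity change per second fitted from 20 to 320 s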); details: Recombinant KvBeta, NADPH fluorescence decrease slope, 10 min; at 10 µM; stronger effect = lower value
[6] = biological target: Alpha-2C adrenergic receptor (Homo sapiens) (UniProt P18825); assay: modulators of alpha2C/GIRK thallium flux, primary screen, cell-based, HEK293 alpha2C/GIRK1/2 (AID 624;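 active = fluorescence slope after compound addition differing from the mean of all screened samples at 99.7% confidence, in either direction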;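 also: slope of fluorescence ratio to pre-addition baseline per second over 15 to 24 s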); details: thallium flux BTC fluorescence, at 10 µM, actives lie on both sides
Alpha-2C adrenergic receptor (Homo sapiens), sequence (P18825 whole entry, looked up): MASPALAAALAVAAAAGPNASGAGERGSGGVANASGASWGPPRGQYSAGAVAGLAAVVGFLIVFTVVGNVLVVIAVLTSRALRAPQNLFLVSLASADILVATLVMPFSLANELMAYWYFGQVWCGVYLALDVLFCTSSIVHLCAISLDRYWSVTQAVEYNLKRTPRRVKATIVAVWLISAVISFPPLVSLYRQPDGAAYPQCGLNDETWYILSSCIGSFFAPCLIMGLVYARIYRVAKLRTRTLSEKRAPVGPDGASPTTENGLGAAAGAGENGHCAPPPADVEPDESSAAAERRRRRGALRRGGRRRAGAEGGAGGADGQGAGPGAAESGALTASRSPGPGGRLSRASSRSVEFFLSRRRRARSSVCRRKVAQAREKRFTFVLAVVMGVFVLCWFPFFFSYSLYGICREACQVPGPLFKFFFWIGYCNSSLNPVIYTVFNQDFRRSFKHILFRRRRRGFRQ

[7] = inhibitors of Sendai virus-induced IRF3 signaling, primary screen, TLR/RLR signaling modifier project, cell-based, Sendai virus stimulus, luciferase, 10K MLSCN set (AID 602276;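 active = inhibition at or above 50% at 10 µM; inactive = inhibition below 50%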;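 also: firefly luciferase from ISG56 promoter only with Renilla not read in this screen; 0% = Sendai virus plus DMSO and 100% = medium plus DMSO without virus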); details: HEK293 RL24 IRF3 luciferase reporter, at 10 µM, stronger effect = higher value
[8] = inhibitors of poly I:C-induced TLR3 signaling, primary screen, cell-based, poly I:C stimulus, luciferase, 10K MLSCN set (AID 602277;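 active = inhibition of the reporter signal at or above 50%; inactive = inhibition below 50%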); details: HEK293-TLR3 RL24 IRF3 luciferase reporter, at 10 µM, stronger effect = higher value

Row | Compound | cell count [1] | inhibition [1] | inhibition of aggregation [2] | nuclei count [2] [%] | inhibition [3] | nuclei count [3] [%] | fluorescence slope [4] | NADPH fluorescence slope [5] | slope [6] | inhibition [7] | inhibition [8]
1 | CCC(C)(C(=O)NC1CCCCC1)N(Cc1ccco1)C(=O)c1ccc2c(c1)OCO2 (stereo not drawn) | 593 | -9.3% (inactive) | -2.7% (inactive) | 80.7 | 25.6% (inactive) | 95.5 | -0.423 (inactive) | -7.4e-06 (inactive) | 0.00563 (inactive) | 21.1% (inactive) | 49.5% (inactive)
2 | CC(NC(=O)COc1ccc(Br)cc1)C(=O)O (stereo not drawn) | 434 | 6% (inactive) | 4.7% (inactive) | 100 | -149% (inactive) | 136 | -0.439 (inactive) | -1.3e-05 (inactive) | 0.00364 (inactive) | 10.1% (inactive) | 24.7% (inactive)
3 | COC(=O)Nc1sc2c(c1C(=O)N1CCOCC1)CCC(C)C2 (stereo not drawn) | 324 | -10.6% (inactive) | -10.8% (inactive) | 118 | 2.3% (inactive) | 75.2 | -0.409 (inactive) | 6.2e-06 (inactive) | 0.00394 (inactive) | 7.08% (inactive) | -3.14% (inactive)
4 | CS(=O)(=O)N1CCN(c2ccccc2NC(=O)c2ccc(-c3ccc(Cl)cc3Cl)o2)CC1 | 194 | -3.5% (inactive) | 32.9% (active) | 72.7 | 24.8% (inactive) | 54.7 | -0.357 (inactive) | 2.6e-05 (inactive) | 0.00896 (inactive) | 12% (inactive) | 23.2% (inactive)
5 | CCOc1ccc(C(=O)N2CCN(C(=O)c3ccco3)CC2)cc1OCC | 558 | -2.7% (inactive) | -6.8% (inactive) | 111 | 28.1% (inactive) | 93.4 | -0.367 (inactive) | 4.3e-05 (inactive) | 0.00675 (inactive) | 12% (inactive) | 21.2% (inactive)
6 | O=C(CCS(=O)(=O)c1cccc2nsnc12)N1CCN(Cc2ccc3c(c2)OCO3)CC1 | 582 | 4.1% (inactive) | -47.2% (inactive) | 53.4 | -84.7% (inactive) | 97.8 | -0.533 (inactive) | -4.8e-05 (inactive) | 0.00459 (inactive) | 2.36% (inactive) | 14.2% (inactive)
7 | O=C(CSc1ncnc2ccccc12)NCCCO | 458 | -11% (inactive) | -1.4% (inactive) | 104 | 7.4% (inactive) | 101 | -0.628 (inactive) | 8.9e-06 (inactive) | 0.00699 (inactive) | 15.3% (inactive) | 26.4% (inactive)
8 | CCOC(=O)c1[nH]c(C)c(C(=O)NCc2ccccn2)c1C | 664 | -2.8% (inactive) | -6.6% (inactive) | 87.7 | -173% (inactive) | 114 | -0.51 (inactive) | -0.000223 (inactive) | 0.00562 (inactive) | 17.5% (inactive) | 14.1% (inactive)
9 | COc1ccc(Cn2c(-c3ccco3)nc3oc4ccccc4c(=O)c3c2=O)cc1 | 492 | -7.6% (inactive) | -68.5% (inactive) | 90.1 | -22% (inactive) | 115 | -0.491 (inactive) | -2.1e-05 (inactive) | 0.00596 (inactive) | -1.06% (inactive) | -24.4% (inactive)
10 | COc1ccc(OC)c(-c2nc3c(C)n[nH]c(=O)c3[nH]2)c1 | 536 | 10.3% (inactive) | 13% (inactive) | 18.1 | 9.1% (inactive) | 118 | -0.423 (inactive) | -6.2e-05 (inactive) | 0.00496 (inactive) | 8.37% (inactive) | 20.2% (inactive)
11 | O=C(CCOc1ccccc1)NCc1ccccc1 | 729 | -17.6% (inactive) | -3.7% (inactive) | 97.3 | 12.7% (inactive) | 114 | -0.559 (inactive) | 7.4e-05 (inactive) | 0.00548 (inactive) | 11.5% (inactive) | 12.3% (inactive)
12 | CCOC(=O)N1CCN(CC(O)COc2ccccc2C(C)CC)CC1 (stereo not drawn) | 631 | -12.4% (inactive) | 0.6% (inactive) | 100 | -35.9% (inactive) | 122 | -0.612 (inactive) | -1.6e-05 (inactive) | 0.00663 (inactive) | 10.8% (inactive) | 35.4% (inactive)
13 | CN(C)c1ccc(NC(=O)c2cc3c(=O)n4ccccc4nc3n2C)cc1 | 216 | -10.7% (inactive) | 4.4% (inactive) | 89 | 52.4% (inactive) | 68.8 | -0.572 (inactive) | -3.5e-05 (inactive) | 0.00472 (inactive) | 1.6% (inactive) | -86.3% (inactive)
14 | Cc1onc(-c2ccccc2)c1C(=O)Nc1ccc(S(=O)(=O)N2CCCCC2)cc1 | 786 | 7.8% (inactive) | -10.9% (inactive) | 97.3 | -35.5% (inactive) | 108 | -0.599 (inactive) | -5.5e-06 (inactive) | 0.00592 (inactive) | 15.1% (inactive) | 32.9% (inactive)
15 | CCN(Cc1nc2ccccc2c(=O)[nH]1)Cc1cc(=O)oc2cc(C)c(C)cc12 | 288 | 6.6% (inactive) | 0.4% (inactive) | 107 | -33.2% (inactive) | 126 | -0.435 (inactive) | -4.6e-05 (inactive) | 0.00456 (inactive) | 5.41% (inactive) | 8.19% (inactive)
16 | CCS(=O)(=O)N1CCC(C(=O)NC2CCCCCCC2)CC1 | 649 | -9.4% (inactive) | -9.5% (inactive) | 104 | -113% (inactive) | 128 | -0.378 (inactive) | 1.4e-05 (inactive) | 0.00549 (inactive) | -13% (inactive) | -6.47% (inactive)
17 | Cc1cc(C)n2cc(CSc3nnnn3-c3ccc(Cl)cc3)nc2n1 | 446 | 2.4% (inactive) | -22.5% (inactive) | 99.6 | 15.8% (inactive) | 91.8 | -0.517 (inactive) | -3.7e-05 (inactive) | 0.00492 (inactive) | 19.2% (inactive) | 16.6% (inactive)
18 | COc1cccc(C(c2nnnn2CCc2ccccc2)N2CCN(c3ccccc3)CC2)c1OC (stereo not drawn) | 605 | -23.5% (inactive) | -19.6% (inactive) | 94.9 | 48.8% (inactive) | 91.6 | -0.516 (inactive) | -3e-06 (inactive) | 0.00514 (inactive) | 18.8% (inactive) | 10.1% (inactive)
19 | CC(C)c1nnc(NC(=O)C2CCCCC2)s1 | 571 | -5.2% (inactive) | 22.8% (inactive) | 40.4 | 20.2% (inactive) | 76.2 | -0.421 (inactive) | -6.4e-05 (inactive) | 0.00517 (inactive) | -16.4% (inactive) | -54.8% (inactive)
20 | COc1ccc(NC(=O)N2CCN(c3nc(-c4cccc(OC)c4)cs3)CC2)cc1 | 564 | -7.5% (inactive) | 8.8% (inactive) | 93.9 | -23.1% (inactive) | 104 | -0.478 (inactive) | -3.3e-05 (inactive) | 0.0039 (inactive) | 2.91% (inactive) | -56.5% (inactive)
21 | Cc1ccc(-c2noc(CCC(=O)N3CCN(c4cccc(C(F)(F)F)c4)CC3)n2)cc1 | 647 | 7.6% (inactive) | -10.2% (inactive) | 95.8 | -36.9% (inactive) | 111 | -0.391 (inactive) | -5.4e-05 (inactive) | 0.00562 (inactive) | 9.01% (inactive) | 6.71% (inactive)
22 | COc1ccc(C)cc1NC(=O)CCC(=O)Nc1ccc2nc(N3CCN(C)CC3)cc(C)c2c1 | 623 | 1.5% (inactive) | -9.5% (inactive) | 104 | -62.6% (inactive) | 108 | -0.428 (inactive) | 6e-06 (inactive) | 0.00326 (inactive) | -21.1% (inactive) | -51.1% (inactive)
23 | O=C(C1CCCN(S(=O)(=O)c2ccc(Br)s2)C1)N1CCCCCC1 (stereo not drawn) | 217 | -1.9% (inactive) | 5.7% (inactive) | 75.1 | 30.6% (inactive) | 31.6 | -0.378 (inactive) | -4.5e-05 (inactive) | 0.00305 (inactive) | 2.37% (inactive) | 13.4% (inactive)
24 | CC(=O)c1ccc(NC(=O)C2CCN(S(=O)(=O)c3cccc4cccnc34)CC2)cc1 | 591 | 8.3% (inactive) | -7.6% (inactive) | 102 | -11.2% (inactive) | 115 | -0.559 (inactive) | -1.3e-05 (inactive) | 0.0063 (inactive) | 14.2% (inactive) | 32.1% (inactive)
25 | O=C(CCN1C(=O)COc2ccccc21)N1CCN(c2ccccn2)CC1 | 690 | -8.6% (inactive) | -0.4% (inactive) | 101 | -176% (inactive) | 132 | -0.591 (inactive) | 5.1e-07 (inactive) | 0.00618 (inactive) | 10.4% (inactive) | 14.6% (inactive)
26 | Cc1ccccc1Nc1cc2ccccc2c(=O)[nH]1 | 481 | -12.2% (inactive) | -19.5% (inactive) | 102 | -35% (inactive) | 98.8 | -0.17 (inactive) | 1.6e-05 (inactive) | 0.00385 (inactive) | -7.13% (inactive) | 20.8% (inactive)
27 | Cc1ccc(-n2ncc(C(=O)N3CCc4ccccc4C3)c2NC(=O)c2ccco2)cc1C | 425 | 10.2% (inactive) | -0.3% (inactive) | 100 | 0.3% (inactive) | 114 | -0.415 (inactive) | -9.8e-05 (inactive) | 0.00658 (inactive) | 2.03% (inactive) | 20.1% (inactive)
28 | COC(=O)c1ccc(NC2(C#N)C(=O)Nc3ccccc32)cc1 (stereo not drawn) | 246 | 7.6% (inactive) | 15% (inactive) | 95.5 | -208% (inactive) | 116 | -0.408 (inactive) | -1.9e-05 (inactive) | 0.00466 (inactive) | 19% (inactive) | 8.66% (inactive)

— PubChem BioAssay
